In PubChem BioAssay (NCI):
This is part of a sample that, as a whole, favours compounds with a hit. Of some 83,000 tested, about 20% had one in any assay.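 Percent growth is the endpoint: 0 to 100 indicates growth inhibition (40 means 60% inhibition), 0 means no net growth, and negative values indicate cell death.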 Values without a mark were called inactive. Active and inactive are the calls of the source. How the source made its calls: active means growth percent below 10; inactive means the rest.

Tested on: HL-60(TB) leukemia
Experiment: NCI-60 one-dose screen, 48 h (100 = growth as untreated, 0 = no growth, -100 = all killed)
Conditions: 10 µM unless noted

SMILES	growth
CCOC(=O)c1c(NC(=O)c2ccc(F)cc2F)sc2c1CCC(=O)C2	91.9%
CCN1C(=O)N(CC)C2SC(N/N=C/c3ccc(OC)cc3)=NC21 (configuration not stated)	-16.6% (active)
N#Cc1cnc2ccc(-c3cnc4[nH]ncc4c3)cc2c1N1CCc2cc(F)c(Cl)cc21	1.45% (active)
O=C1Nc2ccc(F)cc2/C1=C\C(=O)c1ccc(NS(=O)(=O)c2ccccc2)cc1	33.1%
O=C1c2c(c3c4cccnc4[nH]c3c3ccc4ccccc4c23)C(=O)N1CCN1CCOCC1	42.2%
O=C(COc1cccc2cccnc12)Nc1ccc(C(=O)/C=C/c2ccc(Cl)cc2)cc1	64.4%
CSc1ccc2c(c1)N(C(=O)/C(C#N)=C/c1c[nH]c3ccccc13)c1ccccc1S2	12.8%
